The campaign covered roughly 5,500 compounds. About 2,000 (36%) were called active. Roughly 18% stayed inconclusive and do not appear here. Rule as the data show it: active = normalized growth mostly below about 0.91 (no sharp cut-off); inconclusive = no clear call, values can overlap the other calls; inactive = mostly above about 0.92. This is one part of the list.
Experiment: chemical genetic growth profiling, strain panel (AID 1159580);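 also: tested at 20 µM; growth read once vehicle control cultures reached saturation at 30 °C; 1 = growth at the plate median or of vehicle wells; lower values mean less growth of the strain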
Conditions: S. cerevisiae deletion strains, growth OD
[1] = locus YAL013W, strain DEP1, stronger effect = lower value
[2] = locus YDR150W, strain NUM1, stronger effect = lower value
[3] = locus YHR030C, strain SLT2, stronger effect = lower value
[4] = locus YNL128W, strain TEP1, stronger effect = lower value
[5] = locus YNL153C, strain GIM3, stronger effect = lower value
[6] = locus YPL055C, strain LGE1, stronger effect = lower value

Measured: normalized growth

NC(=O)c1ccccc1N1CCCCC1
inactive: [1] 1.01 | locus YBR229C, strain ROT2, stronger effect = lower value 0.986 | locus YDL101C, strain DUN1, stronger effect = lower value 0.949 | [2] 0.912 | locus YEL061C, strain CIN8, stronger effect = lower value 1.02 | locus YGR078C, strain PAC10, stronger effect = lower value 0.997 | [3] 0.986 | locus YHR087W, strain rtc3, stronger effect = lower value 1.05 | locus YJL187C, strain SWE1, stronger effect = lower value 1.02 | locus YJR043C, strain POL32, stronger effect = lower value 0.99 | locus YJR075W, strain HOC1, stronger effect = lower value 0.965 | locus YKL190W, strain CNB1, stronger effect = lower value 1.01 | locus YLR039C, strain RIC1, stronger effect = lower value 1.02 | locus YLR058C, strain SHM2 (second series), stronger effect = lower value 1.02 | locus YLR085C, strain ARP6, stronger effect = lower value 1.06 | locus YLR262C, strain YPT6, stronger effect = lower value 1.02 | locus YML094W, strain GIM5, stronger effect = lower value 1.02 | locus YMR219W, strain ESC1, stronger effect = lower value 0.997 | locus YMR263W, strain SAP30, stronger effect = lower value 0.941 | [4] 0.996 | [5] 0.993 | locus YNL298W, strain CLA4 (second series), stronger effect = lower value 0.991 | locus YNL322C, strain KRE1, stronger effect = lower value 0.994 | locus YNR030W, strain Alg12, stronger effect = lower value 1 | locus YOL006C, strain TOP1, stronger effect = lower value 0.991 | [6] 0.998 | locus YPL241C, strain CIN2, stronger effect = lower value 0.994 | locus YPR135W, strain CTF4, stronger effect = lower value 0.907

CC(C)(C)c1ccc(C(O)CCCN2CCC(C(O)(c3ccccc3)c3ccccc3)CC2)cc1 (stereo not given)
active: locus YER002W, strain NOP16, stronger effect = lower value 1.22 [resistant] | locus YNL175C, strain NOP13, stronger effect = lower value 1.25 [resistant] | locus YNL197C, strain WHI3, stronger effect = lower value 1.15 [resistant]
inactive: [1] 0.984 | locus YAL040C, strain CLN3, stronger effect = lower value 0.991 | locus YCL061C, strain MRC1 (second series), stronger effect = lower value 1 | [2] 1.01 | locus YDR363W, strain ESC2, stronger effect = lower value 1 | locus YGR229C, strain SMI1, stronger effect = lower value 0.936 | [3] 0.952 | locus YHR079C, strain IRE1, stronger effect = lower value 0.941 | locus YJL095W, strain BCK1, stronger effect = lower value 0.973 | locus YJR066W, strain TOR1, stronger effect = lower value 0.972 | locus YLR113W, strain HOG1, stronger effect = lower value 0.978 | locus YMR307W, strain GAS1, stronger effect = lower value 1.01 | [4] 1.09 | [5] 1.01 | locus YNL183C, strain NPR1, stronger effect = lower value 0.936 | locus YOR083W, strain WHI5 (second series), stronger effect = lower value 1.05 | locus YOR231W, strain MKK1, stronger effect = lower value 0.966 | [6] 0.978 | locus YPL256C, strain CLN2, stronger effect = lower value 0.955

Reference: PubChem BioAssay AID1159580 (chemical genetic matrix, 2015)
